# Data reported in the supplement of paper PMC8728848.
# This excerpt belongs to a sample that is enriched for the strongest signals.
# B1: HopZSSI-T (Helicobacter pylori), B5Z6D0 (protein)
# chain: MGSSHHHHHHSSGLVPRGSHMENLYFQGEDNGFFISAGYQIGEAAQMVKNTGELKKLSDTYENLSNLLTNFNNLNQAVTNASSPSEINAAIDNLKANTQGLTGEKTNSPAYQAVYLALNAAVGLWNVIAYNVQCGPGNSSQQSVTFEGQPGHNSSSINCNLTGYNNGVSGPLSIDNFKQLNQAYQVLQQALKQGVPVLNNTNQKIEVKVTTQTNGQSSKETTTTTTTNDAQTLLQEASKMIDVLTTNCPWVNHNPGQNGGAPWGLIRQECVSGFATEFSAVTSMIKNAQEIVTQAQSLNANQNNQNAPQDFNPYTSADRAFAQNMLNHAQAQAKILELADQMKKDLNTIPSQFITNYLAACRIDGTTPSQGVTNNTWGAGCAYVEETITALNNSLAHFGTQAEQIKQSELLARTILDFRGSLSTLNSTYNSITTTASNTPNSPFLKNLISQSTNPNNPGGLQAVYQVNQSAYSQLLSATQELGHNPFRRIGLISSQT
# Experiments:
# Test in all cases: glycan array binding signal (z-score within array); higher = stronger binding
# Conditions in all cases: glycan notation: IUPAC condensed, linker removed
# [1] = molecular target: Fuc(a1-2)Gal(b1-4)[Fuc(a1-3)]GlcNAc
# Method in brief: (§1)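 Negative Z-scores can be read as non-binding. The Z-score is calculated within each array and then averaged across arrays of one protein sequence at different concentrations or buffers and across linkers. Arrays, 3228 in all, were curated from the Consortium for Functional Glycomics database and kept only where the protein sequence was available.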
# [2] = molecular target: Fuc(a1-2)[Gal(a1-3)]Gal(b1-3)GlcNAc(b1-2)Man(a1-3)[Fuc(a1-2)[Gal(a1-3)]Gal(b1-3)GlcNAc(b1-2)Man(a1-6)]Man(b1-4)GlcNAc(b1-4)GlcNAc
# Method in brief: as §1
# [3] = molecular target: Fuc(a1-2)[Gal(a1-3)]Gal(b1-4)[Fuc(a1-3)]GlcNAc
# Method in brief: as §1
# [4] = molecular target: Fuc(a1-2)[GalNAc(a1-3)]Gal
# Method in brief: as §1
# [5] = molecular target: Fuc(a1-2)[GalNAc(a1-3)]Gal(b1-4)[Fuc(a1-3)]GlcNAc
# Method in brief: as §1
# [6] = molecular target: Fuc(a1-3)[Gal(b1-4)]GlcNAc(b1-2)Man(a1-3)[Fuc(a1-3)[Gal(b1-4)]GlcNAc(b1-2)Man(a1-6)]Man(b1-4)GlcNAc(b1-4)GlcNAc
# Method in brief: as §1
# [7] = molecular target: Fuc(a1-3)[Gal(b1-4)]GlcNAc(b1-2)Man(a1-3)[Fuc(a1-3)[Gal(b1-4)]GlcNAc(b1-2)Man(a1-6)]Man(b1-4)GlcNAc(b1-4)[Fuc(a1-6)]GlcNAc
# Method in brief: as §1
# [8] = molecular target: Fuc(a1-3)[Gal(b1-4)]GlcNAc(b1-4)Gal(b1-4)[Fuc(a1-3)]GlcNAc
# Method in brief: as §1
# [9] = molecular target: Gal(a1-3)Gal(b1-4)GlcNAc(b1-2)Man
# Method in brief: as §1
# [10] = molecular target: Gal(a1-3)Gal(b1-4)GlcNAc(b1-3)GalNAc
# Method in brief: as §1
# Gal(b1-3)Gal(b1-4)GlcNAc = molecular target: Gal(b1-3)Gal(b1-4)GlcNAc
# Method in brief: as §1
# [11] = molecular target: Gal(b1-3)GlcNAc(b1-2)[Gal(b1-3)GlcNAc(b1-6)]Man(a1-6)[Gal(b1-3)GlcNAc(b1-2)Man(a1-3)]Man(b1-4)GlcNAc(b1-4)GlcNAc
# Method in brief: as §1
# [12] = molecular target: Gal(b1-4)GlcNAc(b1-2)Man(a1-3)[Gal(b1-4)GlcNAc(b1-2)Man(a1-6)][GlcNAc(b1-4)]Man(b1-4)GlcNAc(b1-4)[Fuc(a1-6)]GlcNAc
# Method in brief: as §1
# [13] = molecular target: Gal(b1-4)GlcNAc(b1-3)Gal(b1-4)GlcNAc(b1-3)Gal(b1-4)GlcNAc(b1-3)Gal(b1-4)GlcNAc(b1-2)Man(a1-3)[Gal(b1-4)GlcNAc(b1-3)Gal(b1-4)GlcNAc(b1-3)Gal(b1-4)GlcNAc(b1-3)Gal(b1-4)GlcNAc(b1-2)Man(a1-6)]Man(b1-4)GlcNAc(b1-4)[Fuc(a1-6)]GlcNAc
# Method in brief: as §1
# [14] = molecular target: Gal(b1-4)GlcNAc(b1-3)Gal(b1-4)GlcNAc(b1-3)Gal(b1-4)GlcNAc(b1-3)Gal(b1-4)GlcNAc(b1-2)[Gal(b1-4)GlcNAc(b1-3)Gal(b1-4)GlcNAc(b1-3)Gal(b1-4)GlcNAc(b1-3)Gal(b1-4)GlcNAc(b1-6)]Man(a1-6)[Gal(b1-4)GlcNAc(b1-3)Gal(b1-4)GlcNAc(b1-3)Gal(b1-4)GlcNAc(b1-3)Gal(b1-4)GlcNAc(b1-2)Man(a1-3)]Man(b1-4)GlcNAc(b1-4)[Fuc(a1-6)]GlcNAc
# Method in brief: as §1
# [15] = molecular target: Gal(b1-4)GlcNAc(b1-3)Gal(b1-4)GlcNAc(b1-3)Gal(b1-4)GlcNAc(b1-3)Gal(b1-4)GlcNAc(b1-3)Gal(b1-4)GlcNAc(b1-2)Man(a1-3)[Gal(b1-4)GlcNAc(b1-3)Gal(b1-4)GlcNAc(b1-3)Gal(b1-4)GlcNAc(b1-3)Gal(b1-4)GlcNAc(b1-3)Gal(b1-4)GlcNAc(b1-2)Man(a1-6)]Man(b1-4)GlcNAc(b1-4)GlcNAc
# Method in brief: as §1
# [16] = molecular target: Gal(b1-4)GlcNAc(b1-3)Gal(b1-4)GlcNAc(b1-3)Gal(b1-4)GlcNAc(b1-3)Gal(b1-4)GlcNAc(b1-3)Gal(b1-4)GlcNAc(b1-2)Man(a1-3)[Gal(b1-4)GlcNAc(b1-3)Gal(b1-4)GlcNAc(b1-3)Gal(b1-4)GlcNAc(b1-3)Gal(b1-4)GlcNAc(b1-3)Gal(b1-4)GlcNAc(b1-2)Man(a1-6)]Man(b1-4)GlcNAc(b1-4)[Fuc(a1-6)]GlcNAc
# Method in brief: as §1
# [17] = molecular target: Gal(b1-4)GlcNAc(b1-6)GalNAc
# Method in brief: as §1
# Gal4S6S(b1-4)GlcNAc = molecular target: Gal4S6S(b1-4)GlcNAc
# Method in brief: as §1
# GalNAc(b1-4)GlcNAc = molecular target: GalNAc(b1-4)GlcNAc
# Method in brief: as §1
# [18] = molecular target: GalNAc(b1-4)GlcNAc(b1-3)GalNAc(b1-4)GlcNAc
# Method in brief: as §1
# GalNAc4S6S(b1-4)GlcNAc = molecular target: GalNAc4S6S(b1-4)GlcNAc
# Method in brief: as §1
# GalNAc6S(b1-4)GlcNAc = molecular target: GalNAc6S(b1-4)GlcNAc
# Method in brief: as §1
# [19] = molecular target: Glc(a1-4)Glc(a1-4)Glc(a1-4)Glc
# Method in brief: as §1
# [20] = molecular target: GlcNAc(a1-4)Gal(b1-4)GlcNAc
# Method in brief: as §1
# [21] = molecular target: GlcNAc(b1-2)Man(a1-3)[GlcNAc(b1-2)Man(a1-6)]Man(b1-4)GlcNAc(b1-4)[Fuc(a1-6)]GlcNAc
# Method in brief: as §1
binder,measurement,setting,value
B1,glycan array binding signal (z-score),[1],-0.221
same,glycan array binding signal (z-score),[2],-0.111
same,glycan array binding signal (z-score),[3],0.174
same,glycan array binding signal (z-score),[4],-0.229
same,glycan array binding signal (z-score),[5],-0.057
same,glycan array binding signal (z-score),[6],-0.248
same,glycan array binding signal (z-score),[7],-0.378
same,glycan array binding signal (z-score),[8],-0.536
same,glycan array binding signal (z-score),[9],-0.247
same,glycan array binding signal (z-score),[10],-0.615
same,glycan array binding signal (z-score),Gal(b1-3)Gal(b1-4)GlcNAc,-0.409
same,glycan array binding signal (z-score),[11],0.014
same,glycan array binding signal (z-score),[12],-0.305
same,glycan array binding signal (z-score),[13],1.74
same,glycan array binding signal (z-score),[14],0.699
same,glycan array binding signal (z-score),[15],2.12
same,glycan array binding signal (z-score),[16],1.86
same,glycan array binding signal (z-score),[17],1.25
same,glycan array binding signal (z-score),Gal4S6S(b1-4)GlcNAc,-0.807
same,glycan array binding signal (z-score),GalNAc(b1-4)GlcNAc,2.32
same,glycan array binding signal (z-score),[18],0.498
same,glycan array binding signal (z-score),GalNAc4S6S(b1-4)GlcNAc,3.87
same,glycan array binding signal (z-score),GalNAc6S(b1-4)GlcNAc,9.12
same,glycan array binding signal (z-score),[19],-0.263
same,glycan array binding signal (z-score),[20],0.109
same,glycan array binding signal (z-score),[21],0.081
